Source: PubChem
RAM inhibit – inhibitors of the yeast RAM network, primary screen, dse1pr::URA3 reporter, 5-FOA selection. actives 1.8% (n = 190,000). AID 868, 2007. S. cerevisiae dse1pr::URA3 reporter, 5-FOA growth OD615, 2 d; analog-sensitive cbk1-as2 kinase mutant strain. inhibition, % at 50 µM;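 active = inhibition above a set limit, 3 SD over mean compound inhibition, cut at about 8.4% in these data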;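 note: inhibition rescues growth on 5-FOA so higher OD means more RAM inhibition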
Lmaj promast – Leishmania major promastigote growth inhibition, primary screen; Leishmania major promastigotes, resazurin fluorescence viability; inhibition, % at 10 µM; actives 9% (n = 200,000); in the data active = inhibition above about 50%;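 note: promastigotes grown with compound for 44 hours at 28 °C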
WT yeast gro inh – growth inhibition of WT strain, primary screen, mitochondrial fusion inhibitor project, WT and mutant strains, chemical genetic | mitochondrial fusion phenotypic screen | inhibition, % at 10 µM | actives 2.1% (n = 190,000) | AID 1362, 2008; in the data active = inhibition above about 58%; tested in S. cerevisiae
CHOP inhibitor – inhibitors of CHOP promoter induction, primary screen, cell-based, unfolded protein response, luciferase reporter; inhibition, % at 10 µM; actives 3.8% (n = 220,000); CHO-K1 CHOP-promoter luciferase, tunicamycin-induced, 15-18 h;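 active = compounds that reduced the stress-induced luciferase reporter signal by more than about 70% of percent inhibition, limit read from the data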
Of the large screens only hits and unclear results are named; the others gave an inactive call. This is a sample that favours compounds with a hit; in the whole collection about 13% have one here.

CC(C)(C)NC(=O)CN(c1cccc([N+](=O)[O-])c1)S(=O)(=O)c1ccccc1	none
CCOc1ccccc1-c1nc(C(N)=O)c2[nH]c(=O)n(-c3ccc(F)cc3)c2n1	none
O=S(=O)(c1cc(Cl)cc(Cl)c1)N1CCCC1c1nc2ccccc2s1 (stereo not given)	CHOP inhibitor 70
Cc1ccc(C(C)C)c(OC/C(O)=C(\C#N)c2nc3ccccc3[nH]2)c1	none (no result: RAM inhibit, Lmaj promast, WT yeast gro inh)
O=C(CSc1ccc2ccccc2n1)NCCC1=CCCCC1	RAM inhibit 8.6
Cc1ccccc1NC(NC(=O)c1cccs1)C(Cl)(Cl)Cl (stereo not given)	Lmaj promast 72
COc1ccc(/C=N/OCC(=O)Nc2ccc3c(c2)OCO3)c(OC)c1	none
CC(C)C[C@H](N)CSSC[C@@H](N)CC(C)C	none (no result: RAM inhibit, Lmaj promast, WT yeast gro inh)
CC(C)Cc1nnc(NC(=O)CSc2nc(O)c(-c3ccccc3)c(=O)[nH]2)s1	none
CCOc1ccc2nc(SCC(=O)NC(=O)NCc3ccco3)sc2c1	CHOP inhibitor 75
COc1cc(/C=c2\s/c(=C(/C#N)C(=O)N3CCCC3)n(-c3ccccc3)c2=O)ccc1O	CHOP inhibitor 94.7
OCCNc1ncnc2c1c(-c1ccccc1)c(-c1ccccc1)n2Cc1ccco1	none
CNS(=O)(=O)c1cccc(C(=O)OCC(=O)/C=C2/N(C)c3ccccc3C2(C)C)c1	CHOP inhibitor 73
Cc1sc(NC(=O)c2ccco2)c(CN2CCN(Cc3ccccc3)CC2)c1C	none
CCCCCCn1c(CN2CCCCC2CC)nc2c1c(=O)n(C)c(=O)n2C (stereo not given)	Lmaj promast 59.7, CHOP inhibitor 92.3
Cc1ccc2c(c1)N(CC(=O)NCc1cccs1)C(=O)CO2	none
Cn1ccnc1C(O)c1ccccc1 (stereo not given)	none
c1ccc(Oc2cccc(OCCCCN3CCCC3)c2)cc1	Lmaj promast 99
COc1ccc(/C=N/Nc2nc3ccccc3[nH]2)cc1OC	Lmaj promast 99
CCOC(=O)C(=O)Nc1ccccc1C#N	none
CCOc1cc(CN2CCCC(C(=O)c3cccc(C(F)(F)F)c3)C2)ccc1O (stereo not given)	Lmaj promast 54
CCC(=O)NC(Nc1sc2c(c1C(=O)OC)CCC2)C(Cl)(Cl)Cl (stereo not given)	Lmaj promast 73
COc1ccc(C2C(C#N)=C(/N=C/N3CCN(C)CC3)OC3=C2C(=O)CC(C)(C)C3)cc1 (stereo not given)	Lmaj promast 99.6
CCOc1ccc(/C=N/OCC(=O)Nc2cc(C)on2)cc1	Lmaj promast 60
O=C(COc1ccc(Br)cc1CNC1CCCCC1)NCCc1ccccc1	Lmaj promast 92.6
O=C1c2cccc3c(N4CCCCC4)ccc(c23)C(=O)N1c1ccc(O)cc1	CHOP inhibitor 106.4
CCN(CC)CCNC(=O)C(=O)NCC1OCCN1S(=O)(=O)c1ccc([N+](=O)[O-])cc1 (stereo not given)	none
N#CCC(=O)Nc1ccc(C(=O)NCc2cccc(Cl)c2)cc1	none (no result: RAM inhibit, Lmaj promast, WT yeast gro inh)
COc1ccccc1/C=C/C(=C1/C(=O)N(c2ccccc2)N=C1C)c1ccc(C)cc1	none
Cc1cc(N2CCN(c3nc(-c4ccc([N+](=O)[O-])cc4)cs3)CC2)c2ccccc2n1	CHOP inhibitor 82
CCOC(=O)/C(=N\Nc1ccccc1Cl)N1CCN(c2ccccc2OC)CC1	none
COc1ccc(-c2ccc(-c3nc4c(c(=O)[nH]c(=O)n4Cc4ccccc4)n3C)o2)c([N+](=O)[O-])c1	Lmaj promast 72, CHOP inhibitor 90
CC(=O)Nc1ccc(Oc2sc(C(=O)c3ccccc3)c(N)c2C#N)cc1	Lmaj promast 98
CC(=O)c1ccc(N2CCN(Cc3nc(Cc4ccccc4)no3)CC2)cc1	none
CC(C)CNC1=C(C(=S)Nc2ccccc2)C(=O)CC(C)(C)C1	none
N#Cc1c(-n2cccc2C=O)sc2c1CCCC2	Lmaj promast 52
O=C(NCCN1C(=O)S/C(=C\c2ccc(Cl)c(Cl)c2)C1=O)c1ccc2c(c1)C(=O)N(Cc1ccncc1)C2=O	CHOP inhibitor 88.1
CCN1/C(=C/c2ccc3cc(C)ccc3[n+]2CC)Sc2cc(C)ccc21	Lmaj promast 100, CHOP inhibitor 82
S=C(NCc1ccccc1)NC1CCCCC1	none
CCN(CCCNC(=O)c1ccc(N2CCCC2=O)cc1)c1cccc(C)c1	Lmaj promast 79.5
CC1=C(C(=O)OCc2ccccc2)C(c2cccc([N+](=O)[O-])c2)NC(=O)N1CCCCCC(=O)O (stereo not given)	RAM inhibit 11.0
Cc1c(Br)c([N+](=O)[O-])nn1CC(=O)Nc1ccc(C(N)=O)cc1	none
CCOC(=O)c1c(C)n(OCc2ccccc2)c2ccc3nonc3c12	RAM inhibit 10.3
Fc1ccc(C2c3cccn3CCN2C(=S)Nc2cccc(F)c2)cc1 (stereo not given)	WT yeast gro inh 79.8
Cc1c(C(=O)NCc2ccc3c(c2)OCO3)oc2ccc(Br)cc12	WT yeast gro inh 61.7
CCOC(=O)c1sc2nc(Cc3ccc(Cl)cc3)[nH]c(=S)c2c1C	none
CCc1nc(SCc2nc3ccccc3[nH]2)c2oc3ccccc3c2n1	WT yeast gro inh 74.1
O=C(C1CCCCC1)N1CCN(c2nc(-c3ccc(F)cc3)cs2)CC1	none
O=C1C2C3CCCC3=C3CCCC3C2C(=O)N1c1cccc(Cl)c1 (stereo not given)	none
C=C(C)CSc1nc(C)c(Cc2ccccc2)c(=O)[nH]1	CHOP inhibitor 76
COc1ccc(-c2onc3ccc(Cl)cc23)cc1	CHOP inhibitor 79
COc1ccccc1C(=O)NNC(=O)c1ccc(NC(=O)C(C)C)cc1	none
Cc1ccc(S(=O)(=O)N2CCCCC2)cc1NC(=O)COC(=O)C1=COCCO1	none
CN(C)c1ccc(/C=N/NC(=O)c2nonc2N)cc1[N+](=O)[O-]	none
Cn1cc(S(=O)(=O)Nc2ccc(OC(F)(F)F)cc2)c(=O)n(C)c1=O	none (no result: RAM inhibit, Lmaj promast, WT yeast gro inh)
FC(F)(F)c1ccccc1NC(=S)N1CCN(Cc2ccc3c(c2)OCO3)CC1	none
COc1ccc(OC)c(NC(=O)CN(Cc2ccccc2)S(C)(=O)=O)c1	none
Cn1cnnc1SCC(=O)NN(c1ccccc1)c1ccccc1	none
CCN1C(=O)/C(=C/C=C2/Sc3ccc4ccccc4c3N2CCO)SC1=S	Lmaj promast 65
N#CCC1c2ccccc2CCN1C(=O)Nc1cccc(Cl)c1 (stereo not given)	Lmaj promast 63
CCOC(=O)c1c(NC(=O)c2ccc(N3C(=O)C4C5C=CC(C5)C4C3=O)cc2)sc2c1CCCC2 (stereo not given)	none
COc1cccc(OCCn2cccc2/C=C2/C(=N)N3OC(C)=CC3=NC2=O)c1	RAM inhibit 11
Cc1ccc(S(=O)(=O)N(C)C)cc1NC(=O)CN1C(=O)NC2(CCCc3ccccc32)C1=O (stereo not given)	Lmaj promast 72
CCNc1ccc(C(=O)N/N=C/c2c(C)nn(-c3ccccc3)c2N2CCCC2)cc1[N+](=O)[O-]	none
Cc1nc2c(c3c1[nH]c1ccccc13)C(=O)CC(C)(C)C2	Lmaj promast 63.6
COc1ccc(/C=C(/NC(=O)c2ccc(OC)cc2)C(=O)NCCc2c[nH]c3ccccc23)cc1	RAM inhibit 8.5
C=CCOc1ccc(/C=C2\SC(=S)N(C(C(=O)O)c3ccccc3)C2=O)cc1 (stereo not given)	CHOP inhibitor 90 (no result: RAM inhibit, Lmaj promast, WT yeast gro inh)
